Targets with a hit are over-represented here; the source holds about 7,900 in all. About 0.6% of all pairs of compound and target were hits. A number with no mark means an inactive call.
What follows are targets tested with c1cc(OCCN2CCCCC2)cc(-c2n[nH]c3ccc(-c4nnc[nH]4)cc23)c1 (assay: log2 fold change, soluble protein after heating vs DMSO (PISA); higher = thermal stabilisation; K562 cells, 10 uM, 30 min; active = over 0.2 and 3.5 SD of the protein, either way, in both replicates (recomputed)).
How it was run: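 K562 cells (2×10^6 cells/mL) were treated with 10 μM compound for 30 min, and aliquots were heated for 3 min over 48°C-58°C. Pooled aliquots were extracted in PBS with 0.5% NP-40 at 4°C, and the supernatant after 21,000xg for 90 min was measured by TMTpro 16plex LC-MS/MS with channel sums equalised. Reported thermal stability, relative to control samples and from duplicates, is a log2 fold change.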

Chain of UniProt P21964 (P21964 whole entry, looked up): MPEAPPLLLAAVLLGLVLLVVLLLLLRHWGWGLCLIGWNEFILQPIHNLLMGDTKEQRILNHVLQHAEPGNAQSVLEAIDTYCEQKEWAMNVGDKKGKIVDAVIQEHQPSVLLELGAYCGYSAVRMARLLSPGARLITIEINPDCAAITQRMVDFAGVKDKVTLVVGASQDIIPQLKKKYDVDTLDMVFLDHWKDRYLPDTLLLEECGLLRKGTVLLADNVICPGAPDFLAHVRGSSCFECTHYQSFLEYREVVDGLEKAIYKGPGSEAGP
Chain of UniProt Q99439 (Q99439 whole entry, looked up): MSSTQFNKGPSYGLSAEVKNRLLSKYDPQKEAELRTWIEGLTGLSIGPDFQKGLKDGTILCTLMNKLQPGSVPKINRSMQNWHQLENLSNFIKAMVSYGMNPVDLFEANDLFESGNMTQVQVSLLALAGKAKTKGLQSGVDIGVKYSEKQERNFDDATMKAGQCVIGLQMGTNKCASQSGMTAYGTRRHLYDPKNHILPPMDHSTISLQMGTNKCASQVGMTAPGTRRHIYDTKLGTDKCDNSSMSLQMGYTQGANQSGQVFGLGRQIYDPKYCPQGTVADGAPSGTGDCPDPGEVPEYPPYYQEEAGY
Chain of UniProt O43405 (O43405 whole entry, looked up): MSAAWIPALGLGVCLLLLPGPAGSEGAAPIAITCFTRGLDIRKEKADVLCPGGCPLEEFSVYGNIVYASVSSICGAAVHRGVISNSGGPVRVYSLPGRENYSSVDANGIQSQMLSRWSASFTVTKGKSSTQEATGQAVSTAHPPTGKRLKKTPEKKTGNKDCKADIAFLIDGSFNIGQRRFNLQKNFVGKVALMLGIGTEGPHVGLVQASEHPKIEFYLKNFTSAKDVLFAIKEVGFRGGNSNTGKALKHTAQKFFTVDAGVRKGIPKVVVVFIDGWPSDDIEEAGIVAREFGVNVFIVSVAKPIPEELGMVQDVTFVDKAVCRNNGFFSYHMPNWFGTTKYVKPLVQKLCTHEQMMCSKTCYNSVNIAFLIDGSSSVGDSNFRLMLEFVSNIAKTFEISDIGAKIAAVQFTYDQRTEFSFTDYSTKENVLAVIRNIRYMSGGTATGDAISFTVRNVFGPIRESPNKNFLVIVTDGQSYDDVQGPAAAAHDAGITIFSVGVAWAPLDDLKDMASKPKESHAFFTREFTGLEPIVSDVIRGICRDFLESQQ
Chain of UniProt P33240 (P33240 whole entry, looked up): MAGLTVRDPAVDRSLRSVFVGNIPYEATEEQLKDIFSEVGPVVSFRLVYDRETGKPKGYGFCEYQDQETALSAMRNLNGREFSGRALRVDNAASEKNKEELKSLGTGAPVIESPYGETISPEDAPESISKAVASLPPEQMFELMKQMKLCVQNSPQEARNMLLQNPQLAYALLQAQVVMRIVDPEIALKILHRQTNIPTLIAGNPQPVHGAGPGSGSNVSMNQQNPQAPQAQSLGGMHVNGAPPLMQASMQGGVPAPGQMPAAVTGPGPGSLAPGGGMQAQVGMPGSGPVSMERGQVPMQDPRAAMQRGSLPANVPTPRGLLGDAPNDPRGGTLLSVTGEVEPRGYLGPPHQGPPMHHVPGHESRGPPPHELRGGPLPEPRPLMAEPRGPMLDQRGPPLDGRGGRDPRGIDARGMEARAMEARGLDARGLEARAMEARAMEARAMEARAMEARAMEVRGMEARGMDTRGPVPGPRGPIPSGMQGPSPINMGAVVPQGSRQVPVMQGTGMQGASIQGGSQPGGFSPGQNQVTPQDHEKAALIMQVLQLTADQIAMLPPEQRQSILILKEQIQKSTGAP
Chain of UniProt P83916 (P83916 whole entry, looked up): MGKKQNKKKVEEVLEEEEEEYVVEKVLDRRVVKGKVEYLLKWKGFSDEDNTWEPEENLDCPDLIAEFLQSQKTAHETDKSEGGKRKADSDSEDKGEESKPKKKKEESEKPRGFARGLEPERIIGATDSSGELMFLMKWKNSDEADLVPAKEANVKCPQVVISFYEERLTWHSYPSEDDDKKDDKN
Chain of UniProt Q10570 (Q10570 whole entry, looked up): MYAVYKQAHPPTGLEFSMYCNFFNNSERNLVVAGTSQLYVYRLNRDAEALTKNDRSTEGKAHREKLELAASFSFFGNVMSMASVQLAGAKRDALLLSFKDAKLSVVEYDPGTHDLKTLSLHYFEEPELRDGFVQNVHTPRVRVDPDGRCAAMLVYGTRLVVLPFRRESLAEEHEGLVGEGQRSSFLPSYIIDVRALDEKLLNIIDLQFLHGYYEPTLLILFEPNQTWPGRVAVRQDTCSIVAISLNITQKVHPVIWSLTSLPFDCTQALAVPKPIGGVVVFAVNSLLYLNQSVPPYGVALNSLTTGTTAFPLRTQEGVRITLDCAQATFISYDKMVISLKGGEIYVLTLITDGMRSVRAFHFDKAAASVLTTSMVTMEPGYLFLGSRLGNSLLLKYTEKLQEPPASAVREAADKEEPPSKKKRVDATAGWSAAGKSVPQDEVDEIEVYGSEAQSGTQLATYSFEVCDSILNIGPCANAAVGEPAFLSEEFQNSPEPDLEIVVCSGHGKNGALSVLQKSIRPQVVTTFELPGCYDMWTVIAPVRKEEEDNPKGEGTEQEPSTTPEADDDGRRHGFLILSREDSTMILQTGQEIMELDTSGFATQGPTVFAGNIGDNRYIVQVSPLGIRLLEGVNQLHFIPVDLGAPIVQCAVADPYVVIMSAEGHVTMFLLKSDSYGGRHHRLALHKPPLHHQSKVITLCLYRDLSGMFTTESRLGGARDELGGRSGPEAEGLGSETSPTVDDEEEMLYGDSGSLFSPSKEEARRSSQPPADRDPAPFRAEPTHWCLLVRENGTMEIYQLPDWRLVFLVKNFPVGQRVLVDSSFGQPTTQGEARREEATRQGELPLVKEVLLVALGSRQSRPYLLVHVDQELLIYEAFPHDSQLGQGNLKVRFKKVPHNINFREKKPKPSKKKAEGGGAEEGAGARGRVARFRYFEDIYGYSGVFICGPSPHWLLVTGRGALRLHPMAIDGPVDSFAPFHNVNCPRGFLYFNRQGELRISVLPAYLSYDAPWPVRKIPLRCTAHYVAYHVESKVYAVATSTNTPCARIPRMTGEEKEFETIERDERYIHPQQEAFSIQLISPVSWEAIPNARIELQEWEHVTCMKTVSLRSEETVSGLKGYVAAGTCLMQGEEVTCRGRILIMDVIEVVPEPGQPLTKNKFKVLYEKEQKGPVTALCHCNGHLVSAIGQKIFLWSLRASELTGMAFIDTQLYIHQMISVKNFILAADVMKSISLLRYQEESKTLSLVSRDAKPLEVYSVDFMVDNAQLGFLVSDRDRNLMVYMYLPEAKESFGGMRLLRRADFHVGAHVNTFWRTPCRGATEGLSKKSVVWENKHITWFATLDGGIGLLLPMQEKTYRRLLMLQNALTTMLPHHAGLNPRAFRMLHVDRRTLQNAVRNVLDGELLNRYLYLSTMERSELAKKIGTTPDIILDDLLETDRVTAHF
Chain of UniProt Q9Y646 (Q9Y646 whole entry, looked up): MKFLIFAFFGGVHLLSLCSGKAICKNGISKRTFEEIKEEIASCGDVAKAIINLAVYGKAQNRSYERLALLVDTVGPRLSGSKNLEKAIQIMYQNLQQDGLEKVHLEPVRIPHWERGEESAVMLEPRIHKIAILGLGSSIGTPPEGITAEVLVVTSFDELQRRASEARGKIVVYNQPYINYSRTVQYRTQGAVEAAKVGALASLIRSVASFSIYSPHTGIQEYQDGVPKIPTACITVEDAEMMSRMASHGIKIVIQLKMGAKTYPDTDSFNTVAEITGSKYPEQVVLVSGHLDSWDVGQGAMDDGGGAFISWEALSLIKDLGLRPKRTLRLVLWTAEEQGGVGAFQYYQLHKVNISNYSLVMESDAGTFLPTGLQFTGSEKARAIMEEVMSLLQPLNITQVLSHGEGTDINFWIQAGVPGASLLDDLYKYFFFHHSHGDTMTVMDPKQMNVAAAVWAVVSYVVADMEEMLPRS
Chain of UniProt Q8N163 (Q8N163 whole entry, looked up): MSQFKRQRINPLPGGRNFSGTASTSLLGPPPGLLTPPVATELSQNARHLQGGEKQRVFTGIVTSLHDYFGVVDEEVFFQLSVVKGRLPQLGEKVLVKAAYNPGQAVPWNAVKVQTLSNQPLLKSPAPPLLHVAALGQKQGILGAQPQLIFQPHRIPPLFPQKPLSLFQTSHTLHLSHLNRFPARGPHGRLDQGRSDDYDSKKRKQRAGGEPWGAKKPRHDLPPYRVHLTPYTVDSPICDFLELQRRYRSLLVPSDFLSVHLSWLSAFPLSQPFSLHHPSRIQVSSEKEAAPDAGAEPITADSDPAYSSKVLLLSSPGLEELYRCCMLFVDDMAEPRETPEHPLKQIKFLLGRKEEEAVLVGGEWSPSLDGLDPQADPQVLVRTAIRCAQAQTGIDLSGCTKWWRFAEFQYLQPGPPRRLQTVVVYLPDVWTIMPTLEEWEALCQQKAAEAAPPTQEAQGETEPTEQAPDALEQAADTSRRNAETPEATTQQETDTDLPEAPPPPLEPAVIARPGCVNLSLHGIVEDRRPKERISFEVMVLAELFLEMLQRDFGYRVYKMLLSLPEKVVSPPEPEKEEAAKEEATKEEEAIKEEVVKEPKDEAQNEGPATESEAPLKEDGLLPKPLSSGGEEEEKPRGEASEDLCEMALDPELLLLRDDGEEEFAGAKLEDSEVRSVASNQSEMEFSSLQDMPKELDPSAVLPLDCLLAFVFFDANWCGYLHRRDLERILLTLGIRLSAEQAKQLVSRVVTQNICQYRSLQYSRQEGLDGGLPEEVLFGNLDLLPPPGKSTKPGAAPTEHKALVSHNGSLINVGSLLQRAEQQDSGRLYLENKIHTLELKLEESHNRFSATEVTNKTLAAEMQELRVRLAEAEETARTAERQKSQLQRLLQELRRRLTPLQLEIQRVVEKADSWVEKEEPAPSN
Chain of UniProt P20674 (P20674 whole entry, looked up): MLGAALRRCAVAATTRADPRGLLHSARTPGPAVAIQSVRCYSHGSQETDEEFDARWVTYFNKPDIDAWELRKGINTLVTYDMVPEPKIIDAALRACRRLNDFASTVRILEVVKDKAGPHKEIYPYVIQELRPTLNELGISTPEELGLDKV
Chain of UniProt P14854 (P14854 whole entry, looked up): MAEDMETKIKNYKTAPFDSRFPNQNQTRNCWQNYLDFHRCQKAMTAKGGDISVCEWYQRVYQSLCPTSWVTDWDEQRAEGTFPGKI

Row | Target | log2 fold change
1 | CD151 (UniProt P48509) | -0.009
2 | CBX1 (UniProt P83916) | -0.034
3 | CHCHD2 (UniProt Q9Y6H1) | -0.008
4 | CCNK isoform 4 (UniProt O75909) | -0.305 (active)
5 | CBR1 (UniProt P16152) | 0.235 (active)
6 | CASP2 (UniProt P42575) | -0.032
7 | COCH (UniProt O43405) | -0.149
8 | CTBS (UniProt Q01459) | -0.023
9 | CDKN2AIP (UniProt Q9NXV6) | -0.071
10 | CBS (UniProt P35520) | 0.027
11 | COMT (UniProt P21964) | 0.015
12 | CCDC9 (UniProt Q9Y3X0) | -0.015
13 | CHD4 isoform 2 (UniProt Q14839) | -0.069
14 | COX5A (UniProt P20674) | -0.046
15 | CLCN3 (UniProt P51790) | -0.01
16 | C4A (UniProt P0C0L4) | 0.146
17 | CCAR2 isoform 2 (UniProt Q8N163) | 0.033
18 | COPS4 (UniProt Q9BT78) | 0.027

Row | Target | log2 fold change
19 | CDK16 isoform 2 (UniProt Q00536) | -0.006
20 | COPS3 (UniProt Q9UNS2) | -0.019
21 | C4orf33 (UniProt Q8N1A6) | -0.063
22 | COPS8 (UniProt Q99627) | 0.018
23 | CDK5RAP3 isoform 4 (UniProt Q96JB5) | 0.019
24 | CCZ1 (UniProt P86791) | -0.033
25 | CSTF2 (UniProt P33240) | -0.042
26 | COX6B1 (UniProt P14854) | -0.017
27 | CNDP2 (UniProt Q96KP4) | 0.001
28 | CPQ (UniProt Q9Y646) | 0.009
29 | CA1 (UniProt P00915) | -0.029
30 | CNN2 (UniProt Q99439) | -0.026
31 | CSNK2A2 (UniProt P19784) | 0.022
32 | CNOT2 (UniProt Q9NZN8) | -0.058
33 | CRK (UniProt P46108) | -0.016
34 | CETN2 (UniProt P41208) | -0.091
35 | CPSF1 (UniProt Q10570) | -0.139
36 | CSTF3 (UniProt Q12996) | 0.012
